Here are results for 108 sequences from PubChem BioAssay AID1347426 (Functional Genomics Laboratory (NCATS/FGL), 2020).

The campaign covered roughly 31,000 sequences. About 1,400 (4.5%) were called active. Many of the other results were omitted from the sample, so actives are more common in it than they were. A number with no mark means an inactive call.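 How the source made its calls: active means median seed-adjusted z-score above 1 or below -1; inactive means the rest.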

The test is described as follows: Novel Modifiers of Survival Motor Neuron (SMN) Protein: Gene Identification via Genome-wide siRNA Screen.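 Further: luminescence tracks full-length SMN protein made from the SMN2 reporter.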 The settings on record: HEK293T SMN2-luciferase reporter, siRNA knockdown, 72 h; actives lie on both sides. Put shortly: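 Genome-wide siRNA screen (10418 genes, 3 siRNAs each, 1 pmol per well) by reverse transfection in HEK293T cells stably carrying an SMN2-luciferase reporter; luminescence after 72 hours, normalized to negative-control siRNA, log10-transformed, MAD-scored.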
Background: Reporter assays use an easily measured gene product as a stand-in for the process of interest.
For GCUUCACUCAGAUUCCGAUTT against DYNC1I2, the median seed-adjusted z-score was -0.167.

In the case of GCACCAGCCUUAACCCUCATT against RAB1B, the median seed-adjusted z-score is 1.55 (active).

In the case of GCAGAAGGCUCAGUAGCUATT against NAT5, the median seed-adjusted z-score was -0.0124.

As to GAGGUGAUCUUAGACCUGATT against QSOX2, the median seed-adjusted z-score was 0.498.

Consider CCGCUAAUGUUCAAGGACATT against UNC5B, for which the median seed-adjusted z-score is -0.0207.

As for AGACCACCAAGGUUUCUUUTT against KCNH6, the median seed-adjusted z-score is 0.424.

Turning to GGACCUGCAUAUGAAAGUATT against PCDH8, the median seed-adjusted z-score was -1.03 (active).

For the sequence CGAGGAACUAAGACUCAAATT against GPR151, the median seed-adjusted z-score was -0.263.

For the sequence GAGUGAGGACGGAAGAUCATT against APH1A, the median seed-adjusted z-score was 0.741.

As to CAGAUAUGAUUGGUGUAAATT against CABP1, the median seed-adjusted z-score is -0.192.

In the case of CGGGAACUAUCCAAACAAUTT against DMBT1, the median seed-adjusted z-score is -0.131.

Regarding GCUAUAAGGUGGAACGGCATT against POLR2A, the median seed-adjusted z-score is -3.81 (active).

Regarding GGGACUAACAUGUACAACATT against PCDH24, the median seed-adjusted z-score is 0.345.

As for CCUUCUACAACACCAAGAATT against AGPAT2, the median seed-adjusted z-score is 0.38.

For CACGGUCUGUUCUCAGAUUTT against MXD4, the median seed-adjusted z-score was 0.688.

In the case of AGAGGAUCAAGGUUUUAAATT against APBA2, the median seed-adjusted z-score is 1.66 (active).

On to CAAUGUUUGUCUGGUCAUATT against ZDHHC2, for which the median seed-adjusted z-score was 0.133.

For GGACGUGACCAUCAUGUACTT against IRF7, the median seed-adjusted z-score was -0.304.

Take GGAAGAAUGUGGUUUGCGATT against GFOD2: the median seed-adjusted z-score is -0.0447.

CACUUACGGUGUGAAAGGATT against SOX5: the median seed-adjusted z-score was 0.123.

CUAUGUACCGCUUCACUGATT against MMP9: the median seed-adjusted z-score is -1.15 (active).

For the sequence GAAGCGCAGUCACCUGAAATT against PROC, the median seed-adjusted z-score was -0.228.

For the sequence GCCUUCGAGUUCCUUGUUUTT against COX6B2, the median seed-adjusted z-score is -0.544.

In the case of CCAGGUGUAUUCAAUGGAATT against FMO3, the median seed-adjusted z-score was -0.0769.

For the sequence GGGUCACACUAUUUCGUGUTT against ARIH1, the median seed-adjusted z-score was -0.443.

In the case of GGCUCUACGGUUUCAAGAUTT against CSNK2B, the median seed-adjusted z-score was -1.62 (active).

On to GCAUGAUGGAUGUUGAUCATT against CCT5, for which the median seed-adjusted z-score is 0.

Regarding GGACCAGAACCACAAGCAATT against GHSR, the median seed-adjusted z-score is 0.18.

Regarding CCGUGAUCGUGAAGCUAGATT against PKD2, the median seed-adjusted z-score was 0.219.

For CAUCCAGUCUGUAUACGAATT against ACLY, the median seed-adjusted z-score is 0.478.

For GAAGGACCCAGAUCUCUUUTT against ADCK1, the median seed-adjusted z-score is -0.177.

For GCAUCGAGAUCCACGAAGATT against PITPNM3, the median seed-adjusted z-score was -0.0378.

For GACCGUUUAAUGAAGCUUUTT against SPTLC2, the median seed-adjusted z-score is 0.

Take GGAUGAAGAACGAAUGGUATT against ENDOD1: the median seed-adjusted z-score is -0.138.

In the case of GAAUCCUCCCAAUUGAUCATT against LSG1, the median seed-adjusted z-score was 1.31 (active).

For GGCCUUACUUAUUUGUGGATT against MAP2K5, the median seed-adjusted z-score was 0.986.

As to ACAUUUAGGUUGUAAACCATT against PLA2G12A, the median seed-adjusted z-score was 0.139.

Turning to GGUCUUGAAGUGUACCCUATT against ITGAV, the median seed-adjusted z-score is 1.17 (active).

For the sequence GGACAGUAGUGUGCAACGATT against LRIT1, the median seed-adjusted z-score was -0.611.

For the sequence GGCAUCCGCUUGUACUACATT against DBH, the median seed-adjusted z-score is 0.337.

GCAGGUCAGUUAUCAGACUTT against SLC17A1: the median seed-adjusted z-score is -0.271.

As to CGUCAAUUCCGGUACACUUTT against PIGM, the median seed-adjusted z-score is 1.36 (active).

Turning to GCUUACUACACUUUUCUAATT against G6PC2, the median seed-adjusted z-score is -0.0362.

Consider AGGAGACUCUUUGCUACAATT against MRGPRX1, for which the median seed-adjusted z-score is -0.188.

For GAAAAUUGCUCACUUUGAUTT against DAPK2, the median seed-adjusted z-score was 0.268.

Take GCAGGGUCAUUACGACUCATT against PAX9: the median seed-adjusted z-score is -1.16 (active).

As for GCCUGUAAGUUAUUAAAGATT against ARL4D, the median seed-adjusted z-score was -0.523.

For CGACAUGAUCUCCUACUCATT against ABLIM2, the median seed-adjusted z-score is -0.26.

As to CGGUGAACGGGUUGGAGAATT against PAX9, the median seed-adjusted z-score was -1.16 (active).

CACUAUGGAGAAACAAUAUTT against ZNF181: the median seed-adjusted z-score was -0.154.

Regarding CAUCCAACGACAAUCUAUATT against ATP1A2, the median seed-adjusted z-score was 0.248.

As for GAUACUACCCUGAUCAUAUTT against TMTC3, the median seed-adjusted z-score is 0.266.

In the case of GCUUUUGCAUGGAUGUGCATT against ELTD1, the median seed-adjusted z-score is 0.387.

Turning to GGUAAUGACUCCACAGGGATT against SNRPN, the median seed-adjusted z-score is -0.571.

As to GCAUCGUUUCUAUGAACUUTT against KCNB2, the median seed-adjusted z-score was 1.22 (active).

As to GGCUGUAACGUGAACAUCATT against DAPK1, the median seed-adjusted z-score was 0.27.

Take GCAAGUUGGAAGACCGGAATT against XPO5: the median seed-adjusted z-score was -0.031.

With AGCUCAAGAAGUACACCAATT against CHST12, the median seed-adjusted z-score is 0.

For the sequence CAGCCCGUUUUGAAGGGUATT against CRIP3, the median seed-adjusted z-score is 1.7 (active).

With GCUCUAAACCAGAACGGGATT against ARAP3, the median seed-adjusted z-score was -0.00876.

GGUUUUGCACAGCGAGGAATT against B3GALT4: the median seed-adjusted z-score was 0.233.

Take CCUCAGUGUGGGUAUAAGATT against HIF1A: the median seed-adjusted z-score is 0.228.

As to GGAUGUGGGUUUACUCUUUTT against SLC1A5, the median seed-adjusted z-score was -0.104.

For the sequence GCAGUUUCUUAACCACGUUTT against IFI16, the median seed-adjusted z-score was -0.0178.

On to GAAUAUCGGUUGGAUUAUATT against ITGAV, for which the median seed-adjusted z-score was 1.17 (active).

In the case of CAACAGGUAUAACUACAUATT against CNDP2, the median seed-adjusted z-score was 0.43.

Take AAGCAUAAUUUGUACAGCUTT against NMNAT1: the median seed-adjusted z-score is 0.22.

For CCAUGUCAGUCCUAGGAAATT against ATRIP, the median seed-adjusted z-score was 0.353.

As to GGAAGGUUGCUAUAGUGGATT against SSX2IP, the median seed-adjusted z-score is -0.0799.

CCUACUAUCAAGAUUCAAATT against HERC3: the median seed-adjusted z-score was -0.0884.

For the sequence GCUUUACCACCGUACGAAATT against MST4, the median seed-adjusted z-score is 0.343.

For CGACAUCAUCAAUAGACGATT against AQR, the median seed-adjusted z-score was -1.56 (active).

For the sequence GAGUCAGGAUCGCAAGUCATT against SAFB2, the median seed-adjusted z-score is 0.0394.

On to CGGUAUCAUUACUGGAUAATT against LNPEP, for which the median seed-adjusted z-score is -0.386.

For CAACGACCGGAGGUAUAAATT against BPGM, the median seed-adjusted z-score is 0.408.

In the case of CAAGCCUGAUUUCCACCUATT against DTD1, the median seed-adjusted z-score is -1.58 (active).

In the case of CAGCUUACAAUACAUCAAATT against ZNF7, the median seed-adjusted z-score was 0.

On to CAAAUACAGUGAGGACAUUTT against GPR83, for which the median seed-adjusted z-score was 0.105.

Consider GUGCAUGCAGGAGAAGUCATT against GATA2, for which the median seed-adjusted z-score was 0.623.

For the sequence CCUCAUGUCGGGCAUCUUATT against EGR4, the median seed-adjusted z-score is 0.

As for CCAGGUGAAAUGUCAACUATT against HERC5, the median seed-adjusted z-score is -0.422.

As to CAAAAGGACAAAUCAACGATT against DDAH1, the median seed-adjusted z-score is 0.138.

On to CAGUGGAUCAAAUAACGCATT against ADAMTS20, for which the median seed-adjusted z-score was 1.44 (active).

GGAUGUGAACGGGCACAUUTT against CDC42BPG: the median seed-adjusted z-score was 0.153.

Consider GGUCCGGAAUGUGAACUUUTT against SERPINE2, for which the median seed-adjusted z-score is 0.0144.

GAUUUUAUCUCAGUACAUUTT against UCK2: the median seed-adjusted z-score is -1.51 (active).

In the case of CCCGGAGAAUUCUCAAUGATT against NENF, the median seed-adjusted z-score is -0.778.

For the sequence CAGUGAAGCUAUCAAGUUATT against PSMA8, the median seed-adjusted z-score was 0.407.

For GAUGAGUGCUGCUUCCGGATT against IGF1, the median seed-adjusted z-score was 0.559.

Consider CCAUCAUCGACACACCCAATT against PRSS27, for which the median seed-adjusted z-score is 1.03 (active).

As for GGGCUGGAUUGGUACAGGATT against HS3ST2, the median seed-adjusted z-score is 0.133.

Take CCACUGUUGGAAUUAAAGATT against AOAH: the median seed-adjusted z-score is -0.123.

As to CCAUCUCGACUGACAAGAATT against TNNI3K, the median seed-adjusted z-score is -0.178.

For the sequence ACUUAGCACUUUAUAUUUATT against DUSP2, the median seed-adjusted z-score is 0.576.

For the sequence AGUUUGUCCUGAAGAAUUATT against PTPN23, the median seed-adjusted z-score is -0.0473.

Take GUACAGACCUGAGAAUUCUTT against CTSL2: the median seed-adjusted z-score was -1.04 (active).

As to GAGCUGACUUUCUGACCAATT against RAB7A, the median seed-adjusted z-score was 0.169.

Regarding GCACCAAGCAUUAUGAAAATT against SDCBP, the median seed-adjusted z-score was 0.0325.

Regarding GCAUACCUCAGUUCCAAGATT against CDY2A, the median seed-adjusted z-score is 0.75.

With GGGAGAUUCUCCAACUAAATT against SR140, the median seed-adjusted z-score was 1.16 (active).

As for GGACGACUCUGAUCUGGAUTT against DYNC1I1, the median seed-adjusted z-score was -0.716.

Take GGAACAAACCCUUAGCUAATT against SLITRK1: the median seed-adjusted z-score was 0.215.

With GCAGCCUUGUCAUCGACAATT against PDLIM1, the median seed-adjusted z-score is -0.189.

With GGACCGUCUACUCAUCCAATT against IL8RB, the median seed-adjusted z-score was -0.387.

Regarding CGAGAGGUGUAUCAAUAUATT against LIN7A, the median seed-adjusted z-score was -1.39 (active).

CGACAAUGCGGUCAACCUUTT against CD28: the median seed-adjusted z-score is -0.993.

For the sequence CGUAUAUAGAGUUCUCAGATT against PABPN1, the median seed-adjusted z-score was -0.757.

For the sequence CCGUCAUUGUCAACCGGAATT against SLC4A5, the median seed-adjusted z-score was 1.3 (active).
